PubChem BioAssay AID1159580 (chemical genetic matrix, 2015)
Several values for one entry are separate records, joined by “and”; a condition that tells them apart may be missing. Identical values can stand only once. Among all 5,500 compounds or so, about 2,000 (36%) were called active. Roughly 18% stayed inconclusive and do not appear here. Rule as the data show it: active = normalized growth mostly below about 0.91 (no sharp cut-off); inconclusive = no clear call, values can overlap the other calls; inactive = mostly above about 0.92. This is one part of the list.

Assay: chemical genetic growth profiling, strain panel (AID 1159580);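 also: tested at 20 µM; growth read once vehicle control cultures reached saturation at 30 °C; 1 = growth at the plate median or of vehicle wells; lower values mean less growth of the strain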
Conditions: S. cerevisiae deletion strains, growth OD

Measured: normalized growth

CC(Oc1ccccc1)C(=O)N[C@@H]1C(=O)N2[C@@H]1SC(C)(C)[C@@H]2C(=O)O (some centres not stated)
inactive: locus YAL013W, strain DEP1, active compounds read low 1.01 | locus YAL021C, strain ccr4, active compounds read low 1 | locus YAL026C, strain drs2, active compounds read low 1.01 | locus YAL030W, strain snc1, active compounds read low 0.987 | locus YBL061C, strain skt5, active compounds read low 1 | locus YBR009C, strain hhf1, active compounds read low 0.997 | locus YBR021W, strain FUR4, active compounds read low 0.999 | locus YBR023C, strain chs3, active compounds read low 0.998 | locus YBR171W, strain sec66, active compounds read low 0.984 | locus YBR229C, strain ROT2, active compounds read low 1.01 | locus YBR231C, strain swc5, active compounds read low 0.995 | locus YBR279W, strain paf1, active compounds read low 1.01 | locus YCL011C, strain gbp2, active compounds read low 0.988 | locus YCL016C, strain dcc1, active compounds read low 0.988 | locus YCL029C, strain bik1, active compounds read low 1.04 | locus YCL061C, strain MRC1, active compounds read low 0.998 | locus YCL069W, strain vba3, active compounds read low 0.981 | locus YCR088W, strain abp1, active compounds read low 0.995 | locus YDL005C, strain med2, active compounds read low 0.999 | locus YDL035C, strain GPR1, active compounds read low 1.01 | locus YDL040C, strain nat1, active compounds read low 0.995 | locus YDL074C, strain BRE1, active compounds read low 1.01 | locus YDL101C, strain DUN1, active compounds read low 1.02 | locus YDL134C, strain PPH21, active compounds read low 1.02 | locus YDL185W, strain tfp1, active compounds read low 1.02 | locus YDL192W, strain arf1, active compounds read low 1.02 | locus YDR001C, strain nth1, active compounds read low 0.994 | locus YDR069C, strain doa4, active compounds read low 1 | locus YDR101C, strain arx1, active compounds read low 1.01 | locus YDR137W, strain rgp1, active compounds read low 1 | locus YDR150W, strain NUM1, active compounds read low 1.01 | locus YDR159W, strain sac3, active compounds read low 1.02 | locus YDR162C, strain NBP2, active compounds read low 1.02 | locus YDR195W, strain ref2 1 | locus YDR297W, strain sur2, active compounds read low 0.994 | locus YDR318W, strain mcm21, active compounds read low 1.03 | locus YDR334W, strain swr1, active compounds read low 0.995 | locus YDR335W, strain msn5, active compounds read low 0.996 | locus YDR388W, active compounds read low 1.02 | locus YDR392W, strain spt3, active compounds read low 0.947 | locus YDR502C, strain sam2, active compounds read low 1.01 | locus YEL003W, strain gim4, active compounds read low 0.993 | locus YEL037C, strain rad23, active compounds read low 0.997 | locus YEL061C, strain CIN8 (second series), active compounds read low 0.988 | locus YEL061C, strain CIN8, active compounds read low 1.01 | locus YER015W, strain faa2, active compounds read low 1 | locus YER016W, strain bim1, active compounds read low 1 | locus YER110C, active compounds read low 1.03 | locus YER111C, strain swi4, active compounds read low 1.01 | locus YER155C, strain BEM2 (second series), active compounds read low 0.994 | locus YER155C, strain BEM2, active compounds read low 0.998 | locus YER167W, strain BCK2, active compounds read low 1.01 | locus YFR010W, strain ubp6, active compounds read low 0.997 | locus YGL078C, strain dbp3, active compounds read low 1.02 | locus YGL086W, strain mad1, active compounds read low 1.01 | locus YGL167C, strain pmr1, active compounds read low 0.999 | locus YGL173C, strain kem1, active compounds read low 1.01 | locus YGL227W, strain vid30, active compounds read low 0.988 | locus YGL240W, strain doc1, active compounds read low 1 | locus YGL248W, strain PDE1, active compounds read low 1.01 | locus YGL253W, strain hxk2, active compounds read low 0.994 | locus YGR078C, strain PAC10, active compounds read low 1.01 | locus YGR135W, strain pre9, active compounds read low 1.02 | locus YGR229C, strain SMI1, active compounds read low 0.999 | locus YGR252W, strain gcn5, active compounds read low 0.994 | locus YHR013C, strain ard1, active compounds read low 0.984 | locus YHR027C, strain rpn1, active compounds read low 0.999 | locus YHR030C, strain SLT2, active compounds read low 1.01 and 1.04 | locus YHR079C, strain IRE1 (second series), active compounds read low 1.02 | locus YHR079C, strain IRE1, active compounds read low 0.999 | locus YHR094C, strain hxt1, active compounds read low 1.02 | locus YHR129C, strain ARP1, active compounds read low 1.01 | locus YHR142W, strain chs7, active compounds read low 0.979 | locus YHR200W, strain rpn10, active compounds read low 1.02 | locus YIL066C, strain RNR3, active compounds read low 1.01 | locus YIL073C, strain SPO22, active compounds read low 1.06 | locus YIL125W, strain kgd1, active compounds read low 1.01 | locus YIR030C, strain dcg1, active compounds read low 1.02 | locus YJL092W, strain hpr5, active compounds read low 0.993 | locus YJL095W, strain BCK1 (second series), active compounds read low 0.995 | locus YJL095W, strain BCK1, active compounds read low 1.04 | locus YJL115W, strain asf1, active compounds read low 0.999 | locus YJL129C, strain trk1, active compounds read low 1 | locus YJL134W, strain LCB3, active compounds read low 1.01 | locus YJL154C, strain vps35, active compounds read low 0.991 | locus YJL164C, strain tpk1, active compounds read low 0.999 | locus YJL166W, strain qcr8, active compounds read low 0.986 | locus YJL168C, strain set2, active compounds read low 1.02 | locus YJL187C, strain SWE1 (second series), active compounds read low 1.02 | locus YJL187C, strain SWE1, active compounds read low 0.997 | locus YJR043C, strain POL32, active compounds read low 1.01 | locus YJR066W, strain TOR1, active compounds read low 0.966
